# Measurements from paper PMC7862700, “An all-to-all approach to the identification of sequence-specific readers for epigenetic DNA modifications on cytosine”.
# Legend:
# Assay in all cases: DAPPL (digital affinity profiling via proximity ligation, sequencing); 10 mM Tris-HCl pH 7.5, 50 mM NaCl, 1 mM DTT, 4% glycerol, room temperature, 30 min; GST-TFs on glutathione beads, 16-mer random dsDNA library, 0.1% formaldehyde crosslink after washing; high values mean tight binding
# FEV = target: T1, FEV (Homo sapiens, UniProt Q99581 1-238); conditions: protein: recombinant; tags: N-terminal GST; dsDNA, one strand shown
# T1 sequence: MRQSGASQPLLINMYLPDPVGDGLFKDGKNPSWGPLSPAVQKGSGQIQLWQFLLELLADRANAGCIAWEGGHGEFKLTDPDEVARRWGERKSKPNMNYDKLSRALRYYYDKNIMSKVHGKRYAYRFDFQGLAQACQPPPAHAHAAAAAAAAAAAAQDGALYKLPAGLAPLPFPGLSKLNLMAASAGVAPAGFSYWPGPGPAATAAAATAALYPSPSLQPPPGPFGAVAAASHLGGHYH
# Procedure, shortened: (§1)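 Pools were built from human transcription factors expressed in yeast as GST fusions, captured on glutathione beads and DNA-barcoded, along with a tag-only sample. Incubation with 200 nmole of a 16-mer random double-stranded DNA library lasted 30 min at room temperature in Tris/NaCl/DTT/glycerol buffer, and was followed by washing, 0.1% formaldehyde crosslinking, proximity ligation, PCR amplification and Illumina NextSeq500 sequencing. Binding signal is the quotient of each hexamer's read frequency for a factor and its frequency for the tag-only sample.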
# ETV5 = ETV5 (Homo sapiens, UniProt P41161 1-510); conditions: protein: recombinant; tags: N-terminal GST; dsDNA, one strand shown
# Sequence of ETV5 (P41161 whole entry): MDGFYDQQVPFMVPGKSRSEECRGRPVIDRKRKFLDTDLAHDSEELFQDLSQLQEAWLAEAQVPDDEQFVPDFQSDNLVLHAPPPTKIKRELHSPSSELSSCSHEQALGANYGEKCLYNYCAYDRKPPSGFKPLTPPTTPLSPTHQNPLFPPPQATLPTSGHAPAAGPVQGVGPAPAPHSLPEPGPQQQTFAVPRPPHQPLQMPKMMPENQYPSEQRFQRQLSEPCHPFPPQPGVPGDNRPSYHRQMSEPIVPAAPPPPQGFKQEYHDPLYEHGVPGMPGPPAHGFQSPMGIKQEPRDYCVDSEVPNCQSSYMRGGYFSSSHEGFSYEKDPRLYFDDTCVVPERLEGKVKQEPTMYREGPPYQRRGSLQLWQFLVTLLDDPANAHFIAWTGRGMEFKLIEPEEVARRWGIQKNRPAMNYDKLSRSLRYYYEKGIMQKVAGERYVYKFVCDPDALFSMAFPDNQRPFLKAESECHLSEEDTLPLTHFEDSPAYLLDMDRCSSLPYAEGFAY
# Procedure, shortened: as §1
# HSF1 = HSF1 (Homo sapiens, UniProt Q00613 1-529); conditions: protein: recombinant; tags: N-terminal GST; chain copies: 3; dsDNA, one strand shown
# Sequence of HSF1 (Q00613 whole entry): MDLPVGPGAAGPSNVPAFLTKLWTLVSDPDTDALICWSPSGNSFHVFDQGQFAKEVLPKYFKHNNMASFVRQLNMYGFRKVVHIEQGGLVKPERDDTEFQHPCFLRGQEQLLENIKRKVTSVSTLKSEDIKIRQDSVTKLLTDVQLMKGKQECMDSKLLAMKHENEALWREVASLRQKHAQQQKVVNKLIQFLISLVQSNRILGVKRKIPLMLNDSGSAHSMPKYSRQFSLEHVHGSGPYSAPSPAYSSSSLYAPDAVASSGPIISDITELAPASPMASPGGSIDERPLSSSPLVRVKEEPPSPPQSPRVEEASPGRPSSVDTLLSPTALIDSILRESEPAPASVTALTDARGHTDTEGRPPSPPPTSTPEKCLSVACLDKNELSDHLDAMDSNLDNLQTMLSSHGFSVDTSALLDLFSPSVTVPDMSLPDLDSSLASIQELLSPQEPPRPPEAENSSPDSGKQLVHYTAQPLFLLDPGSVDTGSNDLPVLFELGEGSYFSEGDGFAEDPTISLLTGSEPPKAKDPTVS
# Procedure, shortened: as §1
# SPIC = target: T2, SPIC (Homo sapiens, UniProt Q8N5J4 1-248); conditions: protein: recombinant; tags: N-terminal GST; dsDNA, one strand shown
# T2 sequence: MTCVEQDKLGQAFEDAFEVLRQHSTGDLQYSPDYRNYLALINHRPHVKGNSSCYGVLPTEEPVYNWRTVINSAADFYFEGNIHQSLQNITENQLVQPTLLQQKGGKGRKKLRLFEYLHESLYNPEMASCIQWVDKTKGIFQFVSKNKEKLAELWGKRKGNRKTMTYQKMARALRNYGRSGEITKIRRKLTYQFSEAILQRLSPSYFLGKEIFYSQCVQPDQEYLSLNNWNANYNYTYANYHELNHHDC
# Procedure, shortened: as §1
# ELF4 = ELF4 (Homo sapiens, UniProt Q99607 1-663); conditions: protein: recombinant; tags: N-terminal GST; dsDNA, one strand shown
# Sequence of ELF4 (Q99607 whole entry): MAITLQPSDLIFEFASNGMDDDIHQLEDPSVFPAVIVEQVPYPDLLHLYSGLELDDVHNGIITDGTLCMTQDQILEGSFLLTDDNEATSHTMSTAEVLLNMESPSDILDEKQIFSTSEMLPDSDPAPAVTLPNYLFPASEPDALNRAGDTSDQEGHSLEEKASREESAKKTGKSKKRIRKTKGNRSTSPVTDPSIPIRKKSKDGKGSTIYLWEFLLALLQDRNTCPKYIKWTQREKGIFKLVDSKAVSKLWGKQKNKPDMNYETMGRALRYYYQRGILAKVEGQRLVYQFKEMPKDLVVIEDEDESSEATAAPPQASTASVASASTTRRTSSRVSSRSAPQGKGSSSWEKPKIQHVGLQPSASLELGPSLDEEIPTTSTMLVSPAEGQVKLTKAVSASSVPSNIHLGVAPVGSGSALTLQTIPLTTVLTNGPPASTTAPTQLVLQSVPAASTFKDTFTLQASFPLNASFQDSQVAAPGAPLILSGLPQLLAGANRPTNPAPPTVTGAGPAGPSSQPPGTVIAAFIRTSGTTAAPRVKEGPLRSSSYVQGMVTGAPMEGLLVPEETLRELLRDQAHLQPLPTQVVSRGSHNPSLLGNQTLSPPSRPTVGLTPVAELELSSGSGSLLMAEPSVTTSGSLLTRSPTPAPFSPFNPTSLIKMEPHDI
# Procedure, shortened: as §1
# ELK4 = target: T3, ELK4 (Homo sapiens, UniProt P28324-2 1-405); conditions: protein: recombinant; tags: N-terminal GST; dsDNA, one strand shown
# T3 sequence: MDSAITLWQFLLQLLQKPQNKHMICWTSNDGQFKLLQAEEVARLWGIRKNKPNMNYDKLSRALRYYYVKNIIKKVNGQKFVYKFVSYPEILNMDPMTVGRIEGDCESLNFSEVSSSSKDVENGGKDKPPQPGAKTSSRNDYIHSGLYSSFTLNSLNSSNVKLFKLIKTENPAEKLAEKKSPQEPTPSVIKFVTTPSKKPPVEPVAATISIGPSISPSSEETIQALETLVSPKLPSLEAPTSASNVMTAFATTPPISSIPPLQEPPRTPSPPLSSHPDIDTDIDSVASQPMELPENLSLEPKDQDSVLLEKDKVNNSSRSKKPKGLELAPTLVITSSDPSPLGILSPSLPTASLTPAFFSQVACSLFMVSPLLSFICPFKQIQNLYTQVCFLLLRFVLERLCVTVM
# Procedure, shortened: as §1
# ETV2 = target: T4, ETV2 (Homo sapiens, UniProt O00321 1-342); conditions: protein: recombinant; tags: N-terminal GST; dsDNA, one strand shown
# T4 sequence: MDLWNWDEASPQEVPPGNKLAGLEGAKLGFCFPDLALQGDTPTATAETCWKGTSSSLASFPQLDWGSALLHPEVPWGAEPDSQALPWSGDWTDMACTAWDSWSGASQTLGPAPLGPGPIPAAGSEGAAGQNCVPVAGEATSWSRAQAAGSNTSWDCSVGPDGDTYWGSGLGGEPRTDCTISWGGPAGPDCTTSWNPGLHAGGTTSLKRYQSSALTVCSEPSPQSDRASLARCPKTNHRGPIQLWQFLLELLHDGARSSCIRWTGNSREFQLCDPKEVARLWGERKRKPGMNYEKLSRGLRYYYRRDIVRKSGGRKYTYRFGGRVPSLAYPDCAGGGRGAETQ
# Procedure, shortened: as §1
# ELF3 = target: T5, ELF3 (Homo sapiens, UniProt P78545 1-371); conditions: protein: recombinant; tags: N-terminal GST; dsDNA, one strand shown
# T5 sequence: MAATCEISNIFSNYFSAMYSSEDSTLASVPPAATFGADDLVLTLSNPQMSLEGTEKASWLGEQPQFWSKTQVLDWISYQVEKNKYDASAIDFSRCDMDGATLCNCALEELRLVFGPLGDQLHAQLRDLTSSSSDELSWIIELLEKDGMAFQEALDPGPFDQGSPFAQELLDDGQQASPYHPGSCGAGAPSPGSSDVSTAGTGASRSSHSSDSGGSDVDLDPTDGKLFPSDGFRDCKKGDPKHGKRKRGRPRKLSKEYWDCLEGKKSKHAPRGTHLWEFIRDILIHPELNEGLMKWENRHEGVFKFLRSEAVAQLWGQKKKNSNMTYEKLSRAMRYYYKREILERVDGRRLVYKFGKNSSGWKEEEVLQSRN
# Procedure, shortened: as §1
# CRX = CRX (Homo sapiens, UniProt O43186 1-299); conditions: protein: recombinant; tags: N-terminal GST; dsDNA, one strand shown
# Sequence of CRX (O43186 whole entry): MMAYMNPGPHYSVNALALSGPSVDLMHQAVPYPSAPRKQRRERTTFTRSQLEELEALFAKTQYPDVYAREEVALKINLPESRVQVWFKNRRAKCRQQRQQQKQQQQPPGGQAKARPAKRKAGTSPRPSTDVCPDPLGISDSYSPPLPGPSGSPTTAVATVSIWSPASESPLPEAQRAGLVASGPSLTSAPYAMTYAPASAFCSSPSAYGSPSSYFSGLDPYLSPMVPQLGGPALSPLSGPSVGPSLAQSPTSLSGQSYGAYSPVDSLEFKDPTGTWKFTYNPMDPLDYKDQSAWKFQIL
# Procedure, shortened: as §1
# ETV1 = ETV1 (Homo sapiens, UniProt P50549 1-477); conditions: protein: recombinant; tags: N-terminal GST; dsDNA, one strand shown
# Sequence of ETV1 (P50549 whole entry): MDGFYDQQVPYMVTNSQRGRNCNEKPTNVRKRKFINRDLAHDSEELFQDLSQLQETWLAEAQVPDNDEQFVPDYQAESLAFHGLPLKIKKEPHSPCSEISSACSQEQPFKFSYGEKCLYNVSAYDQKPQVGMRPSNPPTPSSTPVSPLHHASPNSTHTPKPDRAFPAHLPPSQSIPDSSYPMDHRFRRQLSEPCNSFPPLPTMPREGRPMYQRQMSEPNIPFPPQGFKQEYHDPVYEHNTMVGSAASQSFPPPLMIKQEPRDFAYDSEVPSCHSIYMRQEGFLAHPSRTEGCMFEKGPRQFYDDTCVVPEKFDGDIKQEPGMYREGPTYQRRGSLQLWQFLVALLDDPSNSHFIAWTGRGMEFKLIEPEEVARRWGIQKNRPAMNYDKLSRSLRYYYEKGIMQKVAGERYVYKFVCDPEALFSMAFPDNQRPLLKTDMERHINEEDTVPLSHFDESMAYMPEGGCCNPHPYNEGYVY
# Procedure, shortened: as §1
sequence,measurement,setting,value
CACCTT,binding signal,FEV,"1.31 fold enrichment (6-mer frequency, TF over GST control)"
same,binding signal,ETV5,"1.18 fold enrichment (6-mer frequency, TF over GST control)"
same,binding signal,HSF1,"1.08 fold enrichment (6-mer frequency, TF over GST control)"
same,binding signal,SPIC,"1.2 fold enrichment (6-mer frequency, TF over GST control)"
same,binding signal,ELF4,"1.37 fold enrichment (6-mer frequency, TF over GST control)"
same,binding signal,ELK4,"1.39 fold enrichment (6-mer frequency, TF over GST control)"
same,binding signal,ETV2,"1.25 fold enrichment (6-mer frequency, TF over GST control)"
same,binding signal,ELF3,"1.26 fold enrichment (6-mer frequency, TF over GST control)"
same,binding signal,CRX,"1.1 fold enrichment (6-mer frequency, TF over GST control)"
same,binding signal,ETV1,"1.35 fold enrichment (6-mer frequency, TF over GST control)"
